# Only some compounds are listed: those with a hit (about 27% of all), similar ones and a draw of the others.
# Cav32 inh – human Cav3.2 channel inhibition, primary screen; O95180; Cav3.2-expressing cells, Fluo-4 calcium fluorescence FDSS; hits give low values; B-score at 10 µM; hit rate 4% among 100,000;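 active = single-dose well whose peak fluorescence ratio is a statistical outlier from its plate by either plate-standardised score or position-corrected B-score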
# CYP2C19 inhib – blocks human cytochrome P450 2C19; CYP2C19 Supersomes, luciferin-H EGE luminescence, 30 min; hit rate 21% among 96,000; P33261; AID 778; inhibition, % at 5 µM;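 active = CYP2C19 inhibition above a set limit at 5 µM in the primary screen, cut at about 50% in these data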;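 note: plate controls were negative control wells for no effect and 2.5 mM tranylcypromine positive control for full effect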
# Target sequence (P33261 whole entry, looked up): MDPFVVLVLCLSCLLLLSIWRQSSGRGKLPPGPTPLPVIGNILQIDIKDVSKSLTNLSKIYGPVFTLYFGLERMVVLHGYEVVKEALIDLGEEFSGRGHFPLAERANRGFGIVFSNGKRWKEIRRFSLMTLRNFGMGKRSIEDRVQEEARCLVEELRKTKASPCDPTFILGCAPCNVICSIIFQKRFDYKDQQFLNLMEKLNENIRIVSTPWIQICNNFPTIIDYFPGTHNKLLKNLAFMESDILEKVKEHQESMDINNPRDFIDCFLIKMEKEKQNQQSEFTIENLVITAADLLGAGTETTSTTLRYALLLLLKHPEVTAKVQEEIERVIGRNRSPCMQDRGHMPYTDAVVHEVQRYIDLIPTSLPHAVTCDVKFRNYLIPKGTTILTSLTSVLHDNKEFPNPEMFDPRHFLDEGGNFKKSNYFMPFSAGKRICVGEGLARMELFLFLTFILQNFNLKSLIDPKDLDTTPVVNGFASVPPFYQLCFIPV
# CYP2C9 inh – inhibitors of human CYP2C9; inhibition, % at 5 µM; P11712; CYP2C9 Supersomes, luciferin-H conversion, luminescence; hit rate 20% among 96,000; AID 777;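 active = blocking of liver enzyme CYP2C9 beyond about 50% at 5 µM, limit read from the data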
# CYP2C9 act – CYP2C9 (human) activation; P11712; recombinant CYP2C9, luciferin-H conversion, luminescence; hits give high values; factor 1 = untreated enzyme, 0 = blocked; activation factor at 5 µM; hit rate 1.4% among 96,000;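 active = activation factor of 2 or more for CYP2C9 at a 5 µM dose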;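 note: 0 = sulfaphenazole-blocked wells and 1 = vehicle-only wells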
# CYP2C19 act – activators of human cytochrome P450 2C19 | recombinant CYP2C19, luciferin-H EGE luminescence; hits give high values; 0 = fully inhibited enzyme, 1 = untreated enzyme | activation factor at 5 µM | 96,000 tested, under 10 active | AID 1025;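 active = activation factor of at least 2 at 5 µM in the primary screen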;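 note: 0 = wells with 2.5 mM tranylcypromine and 1 = vehicle-only wells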
# * = called active by the depositor; . = not tested or not shown.
SMILES,Cav32 inh,CYP2C19 inhib,CYP2C9 inh,CYP2C9 act,CYP2C19 act
CCOC(=O)Cc1csc(NC(=O)c2cccs2)n1,-5.4*,88*,77*,0.2,0.1
COc1ccc(C(=O)Nc2c(Cl)cc(Cl)cc2C(=O)NCCN2CCOCC2)cc1,0.81,.,.,.,.
Cn1c(=O)n(C)c2cc(C(=O)c3ccccc3)ccc21,0.67,8,2,1,0.9
CCN(CC)S(=O)(=O)c1ccc2nc(NC(=O)c3cccs3)sc2c1,0.32,12,62*,0.4,0.9
CCC(C)S(=O)(=O)c1snnc1C (stereo not given),-0.036,4,-12,1.1,1
S=C(NCc1cccnc1)Nc1ccc(Cl)cc1,.,39,35,0.6,0.6
O=C(OCc1cccs1)c1ccccc1NS(=O)(=O)c1ccc2c(c1)OCCO2,-4.8*,60*,24,0.8,0.4
Cc1sc(NC(=O)CN(Cc2ccc(F)cc2)C(=O)C(C)C)c(C(N)=O)c1C,.,51*,26,0.7,0.5
CCOC(=O)C1=C(C)NC(=O)C(C#N)C1c1ccncc1 (stereo not given),0.34,5,50*,0.5,1
C=CCn1c(SCc2cc(=O)n3ccsc3n2)nc2sc(C)c(C)c2c1=O,1.4,0,19,0.8,1
COc1cc(C(=O)O)nc2ccccc12,0.99,-6,1,1,1.1
O=C(CSc1nnc(Cc2cc(=O)[nH]c(=O)[nH]2)n1-c1ccccc1)NCC1CCCO1 (stereo not given),-0.096,-10,-4,1,1.1
COc1ccc(NC(=O)c2cccnc2Cl)c(S(=O)(=O)N2CCOCC2)c1,0.58,-37,9,0.9,1.4
COc1ccc(C2=CC(c3c(C)nn(-c4ccccc4)c3Cl)n3nnnc3N2)cc1OC (stereo not given),-0.24,91*,93*,0.1,0.1
C#CCNC(=O)C1=C[C@H](c2coc3ccccc3c2=O)[C@@H](CCCO)[C@H](OCC)O1,-0.34,.,.,.,.
CSc1nc(-c2ccccc2)c(-c2ccccc2)[nH]1,1,-15,-14,1.1,1.1
Cc1ccccc1C(=O)NCCc1nnc(SCC(=O)Nc2nc(-c3ccccc3)cs2)n1C,0.15,.,.,.,.
O=C(NCCC1=CCCCC1)c1ccc(Cl)c(S(=O)(=O)Nc2ccccc2)c1,-2.3,40,69*,0.3,0.6
C=CCC(C(=O)OC)(C(=O)OC)c1ccc([N+](=O)[O-])cn1,.,29,10,0.9,0.7
COc1ccc(NS(=O)(=O)c2ccc(SC)cc2)c(OC)c1,-1.2,87*,-60,1.6,0.1
CCCc1nn(CCc2ccccn2)c(N)c1CC,0.66,31,8,0.9,0.7
NC(=O)Nc1ccc2c(c1)OCCO2,0.55,-14,1,1,1.1
CC(C)C(=O)Nc1cccc(C(=O)Nc2nnc(C(C)(C)C)s2)c1,0.0052,-5,19,0.8,1.1
CC(=O)NC(Cc1c[nH]c2ccccc12)C(=O)OCC(=O)Nc1ccc2c(c1)OCO2 (stereo not given),-0.67,39,74*,0.3,0.6
O=C(CSc1nc(Nc2ccccc2)nc(N2CCOCC2)n1)Nc1ccccc1Cl,-0.25,95*,97*,0,0
SMILES,Cav32 inh,CYP2C19 inhib,CYP2C9 inh,CYP2C9 act,CYP2C19 act
Nc1nc(CN2CCN(c3ccc(F)cc3)CC2)nc(N2CCCc3ccccc32)n1,-3.3,60*,53*,0.5,0.4
CCOC(=O)C1=C(C)NC(=O)NC1/C(C)=C/c1ccccc1 (stereo not given),-0.0083,78*,69*,0.3,0.2
Cc1ccc(Nc2c(N)c(=O)oc3ccccc23)cc1,-3.1,.,.,.,.
Nn1c(SCC(=O)Nc2cccc(F)c2)nnc1C1CCCCC1,0.61,54*,53*,0.5,0.5
CCC1Sc2ccccc2N(CC(=O)NCCC(C)C)C1=O (stereo not given),.,30,17,0.8,0.7
COc1ccc2[nH]c(C)c(C(=O)CN3CCc4cc(OC)c(OC)cc4C3)c2c1,0.0068,6,42,0.6,0.9
CCc1c(C)nc2ncnn2c1N1CCC(C(=O)NCc2cccc(OC)c2)CC1,0.74,6,-2,1,0.9
COc1ccc2nc(SCC(=O)Nc3ccc4c(c3)OCCO4)[nH]c2c1,.,36,81*,0.2,0.6
Cc1cc(C)c(C#N)c(=N)o1,.,6,0,1,0.9
Cc1ccc(C(=O)COC(=O)c2cc(Cl)nc3ccccc23)cc1C,-2,21,-104,2*,0.8
C/C(NCCN1CCOCC1)=C(\C#N)C(N)=O,0.2,.,.,.,.
O=C(NC1CC2CCCC(C1)N2Cc1ccco1)NC12CC3CC(CC(C3)C1)C2 (stereo not given),-2.4,-20,-5,1.1,1.2
Nc1cc(-c2ccccc2)nn1S(=O)(=O)c1ccc(F)cc1,-7.2*,100*,97*,0,0
CCC(c1nnnn1C1CCCC1)N1CCN(c2ccccc2F)CC1 (stereo not given),.,33,56*,0.4,0.7
COc1ccccc1-c1cc(=O)c2c(O)ccc([N+](=O)[O-])c2o1,-0.26,.,.,.,.
Fc1ccc(C2CC(c3ccccc3)Nc3ncnn32)cc1 (stereo not given),0.51,53*,-2,1,0.5
CC(C)CNC(=O)COc1ccc2c3c(c(=O)oc2c1)CCC3,0.62,48,76*,0.2,0.5
CCOc1ccc(NC(=O)CCN2CCN(c3ccccc3F)CC2)cc1,-1.1,51*,68*,0.3,0.5
CC(C)(C)C1=Nn2c(nnc2-c2ccccn2)SC1,0.027,9,-10,1.1,0.9
CCc1ccccc1NC(=O)C1CC(c2ccc(F)cc2)=NO1 (stereo not given),0.16,83*,-40,1.4,0.2
CC(=O)Oc1c(S(=O)(=O)c2ccc(C)cc2)c(C)nn1-c1ccccc1,-0.38,8,78*,0.2,0.9
COc1cccc(/C=N/NC(=O)C(=O)N2CCCC2)c1OC,.,-16,-3,1,1.2
CCCc1[nH]n(-c2nc3ccccc3s2)c(=O)c1C=NCCN1CCOCC1,0.69,-14,10,0.9,1.1
CCOC(=O)c1c(C)[nH]c(N=Nc2cccc(C)c2)c1C,0.68,56*,93*,0.1,0.4
O=C(CSc1nc2ccccc2c(=O)n1NC(=O)Cc1ccccc1)NCc1ccccc1,0.75,46,93*,0.1,0.5
C=CCn1c(=N)c(C(=O)OCC)cc2c(=O)n3cccc(C)c3nc21,-0.14,.,.,.,.
Cc1ccc(S(=O)(=O)N(c2nc(N(C)C)nc(N(C)C)n2)n2cnnc2)cc1,-0.35,-6,54*,0.5,1.1
CC1=C(C(=O)Nc2ccccc2)C(c2ccco2)C(C#N)=C(SCC(=O)Nc2cccc(C)c2C)N1 (stereo not given),-5.4*,72*,72*,0.3,0.3
COC(=O)c1sccc1NC(=O)c1csc(C)c1,-1.3,47,10,0.9,0.5
CC1CCN(C(=O)Cn2c(=O)n(CCc3ccccc3)c(=O)c3ccccc32)CC1,-0.15,5,39,0.6,0.9

# From PubChem
